This is part of a sample that, as a whole, favours compounds with a hit. Of some 83,000 tested, about 20% had one in any assay.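 Note: values are percent growth. 100 is the growth of untreated cells, values between 100 and 0 indicate rising inhibition; between -100 and 0 indicates cell death.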 Values without a mark were called inactive. Active and inactive are the calls of the source. The calls were made as follows: active = growth percent below 10; inactive = the rest.
How the values were obtained:
Assay in all cases: NCI-60 one-dose screen, 48 h (100 = growth as untreated, 0 = no growth, -100 = all killed)
Conditions in all cases: 10 µM unless noted
[1] = system: NCI-H23 lung
[2] = system: NCI-H226 lung
[3] = system: NCI-H322M lung
[4] = system: HOP-62 NSCLC
[5] = system: NCI-H460 lung
[6] = system: HOP-92 NSCLC
[7] = system: NCI-H522 lung
[8] = system: A549/ATCC NSCLC
[9] = system: 786-0 renal
[10] = system: COLO 205 colon
[11] = system: DU-145 prostate
[12] = system: MALME-3M melanoma
[13] = system: MDA-MB-231 breast
[14] = system: RXF 393 renal
[15] = system: SF-268 CNS
[16] = system: SF-295 CNS
[17] = system: SF-539 CNS
[18] = system: UACC-257 melanoma
[19] = system: M14 melanoma

Compound	growth [1]	growth [2]	growth [3]	growth [4]	growth [5]	growth [6]	growth [7]	growth [8]	growth [9]	growth [10]	growth [11]	growth [12]	growth [13]	growth [14]	growth [15]	growth [16]	growth [17]	growth [18]	growth [19]
CC(=O)Oc1ccc(/C=N/NC(N)=S)nc1	37.8%	32.1%	92.8%	74.5%	96.4%	63.9%	74.5%	98.2%	53.3%	92.7%	81.5%	97.8%	87.1%	34.7%	66.5%	104%	20.4%	81.4%	58.2%
COc1cc(C2=NN(C(C)=O)C(c3cc(OC)c(OC)c(OC)c3)C2)ccc1O (stereo not given)	29.5%	38.5%	35.2%	32.8%	-6.58% (active)	48.5%	-33.8% (active)	21.7%	17.9%	-17.2% (active)	-1.86% (active)	49.4%	4.4% (active)	-20.9% (active)	36.2%	-55.6% (active)	-30.7% (active)	60%	-28.3% (active)
CC1(C)NCCC[C@]2(C)[C@H]3CC(=O)[C@H]4[C@@H]5C[C@](C)(CO)CC[C@]5(C)CC[C@@]4(C)[C@]3(C)CC[C@@H]12	104%	97.9%	98.2%	92.4%	99.6%	84%	101%	92%	94%	94.2%	96.4%	102%	118%	91.4%	85.3%	106%	91.2%	114%	92.6%
O=[N+]([O-])c1ccc(N=Nc2cc(S(=O)(=O)O)c3cccc(S(=O)(=O)O)c3c2O)cc1	103%	105%	80.7%	107%	116%	87.8%	110%	114%	114%	127%	132%	84.5%	112%	121%	115%	125%	104%	113%	97.6%
C[C@H]1[C@H]2[C@H]3CC[C@@H]4[C@@]5(C)CC[C@H](O)C(C)(C)[C@@H]5CC[C@@]4(C)[C@]3(C)CC[C@]23CO[C@]1(C)[C@@H](C(=O)/C=C\c1ccco1)C3	98.5%	99.7%	88.3%	104%	109%	65.4%	87.8%	104%	104%	-2.3% (active)	102%	-11.3% (active)	82.9%	110%	96.3%	110%	99.7%	-8.91% (active)	34.4%
COC1=CC(=O)c2ccccc2C1=O	48.9%	104%	94.9%	44.9%	106%	127%	77.8%	97.4%	105%	117%	88.8%	72.4%	99.1%	118%	102%	104%	124%	59.9%	87.2%
COc1ccc(/C=C/c2nc(Nc3ccc(Cl)cc3)c3ccccc3n2)cc1	73.1%	71.1%	44.3%	69%	18.2%	63.5%	69.3%	35%	36.9%	63.1%	50.2%	94.6%	38.2%	56.6%	54.3%	72.6%	90.9%	92.2%	34.3%
CN1[C@@H]2CC[C@H]1/C(=C\c1ccccc1)C(=O)/C2=C/c1ccccc1	29.7%	45.8%	51.2%	95.8%	13.8%	84.3%	48.2%	45.3%	45.3%	12.9%	14.1%	72.8%	47.6%	43.4%	38.3%	32.8%	43.1%	42.8%	43.4%
O=C1C=CC(=O)N1c1cccc(Cl)c1	103%	107%	121%	101%	111%	76%	69.9%	93%	105%	-6.46% (active)	123%	120%	132%	116%	108%	107%	113%	97.1%	114%
CC(c1ccccc1)C(C(=O)c1ccccc1)c1ccccc1 (stereo not given)	84.6%	73.5%	103%	44.8%	88.3%	107%	68.4%	80%	83.5%	112%	105%	109%	71.6%	90.6%	94.2%	91.8%	98.1%	105%	89.7%
CC(=O)[C@@H]1CC[C@]2(C(N)=O)CC[C@]3(C)[C@H](CC[C@@H]4[C@@]5(C)CCCNC(C)(C)[C@@H]5CC[C@]43C)[C@@H]12	93.7%	99.6%	96.3%	98.3%	86.2%	81.7%	107%	83.3%	88.9%	86.6%	91.6%	90%	106%	69.5%	80.2%	86.6%	90.1%	94.4%	77.5%
COc1cc(C2C3=C(COC3=O)N(CCO)c3cc4c(cc32)OCO4)cc(OC)c1OC (stereo not given)	12.2%	6.36% (active)	50.3%	12.6%	-54.3% (active)	52.1%	-13% (active)	30.8%	9.85% (active)	-84.3% (active)	5.4% (active)	56.3%	-1.03% (active)	-5.54% (active)	41.3%	21.4%	-51.6% (active)	60.8%	-19.6% (active)
O=C(/C(=C\c1ccc([N+](=O)[O-])cc1)S(=O)Cc1ccc(F)cc1)c1ccc(F)cc1 (stereo not given)	46.7%	77.9%	79.9%	38.1%	30.9%	65.2%	-22.1% (active)	79.9%	-43.9% (active)	8.65% (active)	33.1%	18.5%	12.8%	-67.8% (active)	31.5%	77.6%	39.4%	93.2%	38%
CC(=O)[C@H]1CCC/C=C/[C@@H]2C[C@H](O)C[C@H]2[C@H](O)/C=C/C(=O)O1	-5.21% (active)	-57.6% (active)	29%	25.4%	6.67% (active)	22.9%	-41.2% (active)	20.5%	-48.3% (active)	-94.8% (active)	25.4%	-11.5% (active)	-34.3% (active)	-32.8% (active)	12.3%	3% (active)	18.5%	24.1%	5.74% (active)
Cc1cc2cc3ccc(N(C)C)cc3nc2cc1N	-25.6% (active)	-28.4% (active)	-5.9% (active)	-39.1% (active)	-70.9% (active)	-4.62% (active)	-49.9% (active)	-18.7% (active)	8.26% (active)	-67.7% (active)	-50.3% (active)	-5.97% (active)	-18.4% (active)	-38% (active)	0.225% (active)	2.71% (active)	-4.96% (active)	-1.21% (active)	-13.4% (active)
